A short description of test [1]: Quantitative High-Throughput drug screen in 47 multiple myeloma cell lines against the NCATS MIPE library collection: MM1R_ATCC cell viability assay (AID 1918981). Note: nearly all actives have a fitted effect of over 35% in size. Put shortly: (§1)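 500 cells/well per myeloma line exposed to pinned MIPE 4.0 compounds for 48 h at 37 °C, 5% CO2. Viability read as ATP by CellTiter-Glo luminescence, normalised to DMSO-only (100%) and media-only (0%) wells.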

The nature of test [2]: Quantitative High-Throughput drug screen in 47 multiple myeloma cell lines against the NCATS MIPE library collection: LP1_DSMZ cell viability assay (AID 1918982). Note: nearly all actives have a fitted effect of over 35% in size. Put shortly:
as §1

The nature of test [3]: Quantitative High-Throughput drug screen in 47 multiple myeloma cell lines against the NCATS MIPE library collection: KMS28PE_JCRB cell viability assay (AID 1918983). Note: nearly all actives have a fitted effect of over 35% in size. Put shortly: as §1
Test [4] is described as follows: Quantitative High-Throughput drug screen in 47 multiple myeloma cell lines against the NCATS MIPE library collection: L363_DSMZ cell viability assay (AID 1918984). Note: nearly all actives have a fitted effect of over 40% in size. An outline of the steps:
as §1

The nature of test [5]: Quantitative High-Throughput drug screen in 47 multiple myeloma cell lines against the NCATS MIPE library collection: KMS34_JCRB cell viability assay (AID 1918985). Note: nearly all actives have a fitted effect of over 40% in size. An outline of the steps: as §1
Test [6] is described as follows: Quantitative High-Throughput drug screen in 47 multiple myeloma cell lines against the NCATS MIPE library collection: OPM1_PLB cell viability assay (AID 1918989). Note: nearly all actives have a fitted effect of over 40% in size. Put shortly: as §1
Test [7] can be described thus: Quantitative High-Throughput drug screen in 47 multiple myeloma cell lines against the NCATS MIPE library collection: SKMM1_PLB cell viability assay (AID 1919863). Note: nearly all actives have a fitted effect of over 35% in size. As to conditions: SKMM1 myeloma viability, CellTiter-Glo ATP, 48 h; viability: stronger effect = lower value. Put shortly:
as §1

Test [8] can be described thus: Quantitative High-Throughput drug screen in 47 multiple myeloma cell lines against the NCATS MIPE library collection: OCIMY5_PLB cell viability assay (AID 1918988). Note: nearly all actives have a fitted effect of over 65% in size. An outline of the steps:
as §1

A short description of test [9]: Quantitative High-Throughput drug screen in 47 multiple myeloma cell lines against the NCATS MIPE library collection: MM1S_ATCC cell viability assay (AID 1918980). Note: nearly all actives have a fitted effect of over 45% in size. An outline of the steps:
as §1

A short description of test [10]: Quantitative High-Throughput drug screen in 47 multiple myeloma cell lines against the NCATS MIPE library collection: OCIMY7_PLB cell viability assay (AID 1918987). Note: nearly all actives have a fitted effect of over 65% in size. As to conditions: OCI-MY7 myeloma viability, CellTiter-Glo ATP, 48 h; viability (% of DMSO): at 45.8 µM (top of the series). An outline of the steps:
as §1
Background: In ATP-based viability assays light output follows the ATP content of the culture.

Records with an inconclusive call do not appear. A number with no mark means an inactive call. The source made the active and inactive calls. Calls come from the whole dose curve; as a rule, active = well fitted cell-killing curve with a large enough effect; inconclusive = small, poorly fitted or top-dose-only effect, or effect the other way; inactive = no such curve, though single readings can be large or run the other way. Positions of bridges follow the written chain, without caps; N, C: chain ends. Non-standard residues stand in square brackets, D forms with d. Residues, ends and D or L forms follow the SMILES beside them. ξ: configuration not given here. *: point of attachment. Octanoyl(6-Me) = CCC(C)CCCCC(=O)*; ξThr(3R) = C[C@@H](O)C(N)C(=O)O; dDab = NCC[C@@H](N)C(=O)O; Dab = NCC[C@H](N)C(=O)O; Nva = CCC[C@H](N)C(=O)O; Cbz = O=C(OCc1ccccc1)*
Potency is the fitted concentration of half-maximal effect.

As for `O=C(c1ccc(F)cc1)N1CCC[C@H](c2nc(-c3ccc(F)cc3)no2)C1`, the Potency result in test [1], in test [2], in test [3], in test [4], in test [5] and in test [6] was “inactive” throughout.
What is called viability is a read-out of living cells in per cent, often relative to untreated cells. For `Nc1nc(=O)n([C@H]2CSC(CO)O2)cc1F` (some centres not stated), the Potency entry in test [1], in [2], in [3], in test [4] and in [6] was “inactive” each time. For the same compound, the viability in test [7] is 114%.
Regarding `COc1cc(OC)cc(-c2ccc3ncc4ccc(=O)n(-c5ccc(N6CCNCC6)c(C(F)(F)F)c5)c4c3c2)c1`, the Potency in test [1] is 4.69 µM (active); in test [2] it was 5.9 µM (active); in [3] it was 5.26 µM (active); in test [4] it was 0.833 µM (active); in test [5], 6.62 µM (active); in [8], 1.32 µM (active). Moreover, the Potency is 4.69 µM (active) in test [6] and 13.2 µM (active) in test [7].
In the case of `C#C[C@]1(O)CC[C@@H]2[C@@H]3CCc4cc(O)ccc4[C@H]3CC[C@@]21C`, the Potency was 11.8 µM (active) in test [9]; 3.72 µM (active) in [10]; 7.43 µM (active) in test [8]; 23.5 µM (active) in [6]; 14.8 µM (active) in test [7].
For `N#CC(=C(N)Sc1ccc(N)cc1)c1ccccc1C(F)(F)F`, the Potency is 14.8 µM (active) in test [1]; 16.6 µM (active) in [2]; 6.62 µM (active) in [3]; 0.148 µM (active) in test [10]; 16.6 µM (active) in test [8]; 7.43 µM (active) in test [7]. Besides, the Potency result in [5] is “inactive”.
For `CCC(C)CCCCC(=O)N[C@@H](CCN)C(=O)NC(C(=O)N[C@H](CCN)C(=O)N[C@@H]1CCNC(=O)C([C@@H](C)O)NC(=O)[C@@H](CCN)NC(=O)[C@@H](CCN)NC(=O)[C@@H](CC(C)C)NC(=O)[C@H](Cc2ccccc2)NC(=O)[C@H](CCN)NC1=O)[C@@H](C)O` (stereo partly drawn) ({Octanoyl(6-Me)}-[Dab][ξThr(3R)][dDab][dDab][Dab]F[dL][dDab][dDab][ξThr(3R)]; lactam 4-C), the Potency result in test [1], in test [2], in test [3] and in [10] was “inactive” each time. The viability in [7] is 110%.
As for `CCCCCCCN(CC)CCCC(O)c1ccc(NS(C)(=O)=O)cc1` (configuration not stated), the Potency entry in test [1] and in test [5] was “inactive” throughout.
As to `CCC[C@@H](C=O)NC(=O)[C@H](CC(C)C)NC(=O)[C@H](CC(C)C)NC(=O)OCc1ccccc1` (Cbz-Leu-Leu-[Nva]-aldehyde), the Potency in [1] was 0.743 µM (active); in [2] it was 1.32 µM (active); in test [3], 0.662 µM (active); in [10], 0.372 µM (active); in test [8], 0.935 µM (active); in [6], 0.59 µM (active). Besides, the Potency in [7] was 1.87 µM (active).
`CN1CCc2c(c3ccccc3n2Cc2ccc(C(=O)NO)cc2)C1`: the Potency in [1] is 16.6 µM (active); in test [3], 18.7 µM (active); in test [5], 16.6 µM (active); in test [8], 18.7 µM (active).
As to `C[C@@H](Cc1cc2c(c(C(N)=O)c1)N(CCCO)CC2)NCCOc1ccccc1OCC(F)(F)F`, the Potency entry in [1], in test [3], in test [5] and in test [6] was “inactive” throughout.
For `C[C@](Cc1c[nH]c2ccccc12)(NC(=O)OC1C2CC3CC(C2)CC1C3)C(=O)NC[C@H](NC(=O)CCC(=O)O)c1ccccc1` (some centres not stated), the Potency result in [1] and in test [2] was “inactive” each time. Also, the viability in test [7] is 114%.

Source of the values: PubChem BioAssay (NCATS).
